JMJD2A Tudor inh – qHTS Assay for Inhibitors of JMJD2A-Tudor Domain; AlphaScreen JMJD2A-Tudor / H3K4me3 peptide binding; 390,000 tested, 4.4% active; Lysine-specific demethylase 4A (Homo sapiens), O75164; AID 504339, 2011; Potency, µM (series often up to 114 µM), hits mostly inhibitors; note: nearly all actives have a fitted effect of over 50% in size
G9a block – qHTS Assay for Inhibitors of Histone Lysine Methyltransferase G9a. G9a H3K9 monomethylation, AlphaScreen, 2 h. AID 504332, 2011. Potency, µM (titrated, usually from 102 µM), hits mostly inhibitors. 350,000 tested, 8.8% active. Histone-lysine N-methyltransferase EHMT2 (Homo sapiens), Q96KQ7; note: nearly all actives have a fitted effect of over 75% in size
Target sequence (Q96KQ7 913-1193 limits assumed): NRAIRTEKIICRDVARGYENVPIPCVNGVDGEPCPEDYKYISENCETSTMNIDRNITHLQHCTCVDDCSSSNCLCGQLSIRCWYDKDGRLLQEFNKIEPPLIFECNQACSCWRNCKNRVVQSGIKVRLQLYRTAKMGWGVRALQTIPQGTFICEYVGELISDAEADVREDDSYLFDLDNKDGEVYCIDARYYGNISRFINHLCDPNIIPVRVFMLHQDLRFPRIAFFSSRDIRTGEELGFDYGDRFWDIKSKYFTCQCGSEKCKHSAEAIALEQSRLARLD
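Using a bead-based AlphaScreen, monomethylated H3K9 product from 2 h room-temperature reactions (G9a 20 nM, peptide 500 nM, SAM 20 uM) was detected with 0.5 ug/mL rabbit anti-H3K9me1 antibody.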
HP1b chromo inh – HTS for Inhibitors of HP1-beta Chromodomain Interactions with Methylated Histone Tails | Chromobox protein homolog 1 (Homo sapiens), P83916 | AlphaScreen HP1-beta / biotin-H3K9me3 peptide binding | 390,000 tested, 0.56% active | AID 540317, 2011 | Potency, µM (series often up to 114 µM), actives largely listed as inhibitors; note: nearly all actives have a fitted effect of over 70% in size
Target sequence (P83916 whole entry, looked up): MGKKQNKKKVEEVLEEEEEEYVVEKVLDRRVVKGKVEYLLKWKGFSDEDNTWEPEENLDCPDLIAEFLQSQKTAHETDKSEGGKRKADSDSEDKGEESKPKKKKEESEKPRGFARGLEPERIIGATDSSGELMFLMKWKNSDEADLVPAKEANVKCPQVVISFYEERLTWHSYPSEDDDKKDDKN
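HP1-beta protein (50 nM final) preincubated 30 min at room temperature with biotinylated H3(1-18)K9me3 peptide (50 nM) in PBS pH 7.4, 0.01% Tween-20, then compound added for 30 min. AlphaScreen streptavidin donor/nickel chelate acceptor beads (10 ug/mL final), 30 min dark, luminescence read.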
BAZ2B inh – qHTS Assay for Inhibitors of BAZ2B | 360,000 tested, 4.4% active | AID 504333, 2011 | Potency, µM (doses to about 114 µM), hits mostly inhibitors | Bromodomain adjacent to zinc finger domain protein 2B (Homo sapiens), Q9UIF8 | AlphaScreen BAZ2B-H3K14Ac peptide displacement; note: nearly all actives have a fitted effect of over 60% in size
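Multi-concentration screen (max 110 uM) measuring displacement of acetylated histone H3 peptide from BAZ2B by AlphaScreen, using 50 nM protein, 50 nM peptide and 10 ug/mL streptavidin donor plus Ni-chelate acceptor beads.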
Sfp PPTase inh – qHTS Assay for Inhibitors of Bacillus subtilis Sfp phosphopantetheinyl transferase (PPTase). 4'-phosphopantetheinyl transferase ffp (Bacillus subtilis), Q9F4F7. Potency, µM, usual class: inhibitors. 310,000 tested, 3.5% active. Biochemical Sfp PPTase activity, qHTS. AID 1490, 2009;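 note: the enzyme is Sfp with the accession as filed and its product quenches rhodamine fluorescence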
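Sfp 15 nM + cpd, 15 min RT; start w/ rhodamine-CoA 5 uM, BHQ-2-YbbR 12.5 uM (final); 50 mM Hepes pH 7.6, 10 mM MgCl2, 0.01% NP-40, 0.01% BSA; read 525/598 nm at 0 and 30 min.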
Large screens that a line does not name were inactive. Compounds with a hit are over-represented: about 12% of the library has one in this group of screens. Calls come from the whole dose curve; as a rule, active = well fitted curve in the direction sought with a large enough effect; inconclusive = small, poorly fitted or top-dose-only effect, or another doubt; inactive = no such curve, though single readings can be large; an effect the other way counts as inactive or inconclusive.

C=CCn1c(C)cc(C(=O)COC(=O)c2ccc3c(c2)NC(=O)CS3)c1C	JMJD2A Tudor inh inconclusive, G9a block 20µM, HP1b chromo inh inconclusive, BAZ2B inh inconclusive, Sfp PPTase inh 56µM
O=[N+]([O-])c1ccccc1Nc1c2ccccc2nc2ccccc12	none
CC1CCCN(S(=O)(=O)c2ccc(NC(=O)CNC3CCCC3)cc2)C1 (centres undefined)	G9a block 39.8µM
CN1C(=O)/C(=C/c2cccc([N+](=O)[O-])c2)C(=O)N1c1ccccc1	JMJD2A Tudor inh inconclusive, G9a block 14.1µM, Sfp PPTase inh 50.1µM
COc1ccc(/C=C/C(=O)NC2=NCCS2)cc1OC	none
CC1(C)CC2(CCO1)CNC(=O)O2 (centres undefined)	none
NN1C(=O)/C(=C2/Sc3ccccc3N2CCCS(=O)(=O)O)SC1=S	JMJD2A Tudor inh inconclusive, G9a block 39.8µM, BAZ2B inh 79.4µM
Cc1ccc(NC(=O)CSCC(=O)Nc2cc(C(F)(F)F)ccc2N2CCOCC2)cc1	none (no result: Sfp PPTase inh)
COc1cc(O)c(C(=O)c2ccccc2)cc1O	Sfp PPTase inh 11µM (no result: JMJD2A Tudor inh, G9a block, HP1b chromo inh, BAZ2B inh)
Cc1cc(C)cc(NC(=O)Nc2ccc(N3CCCCC3)cc2)c1	G9a block 8.9µM, Sfp PPTase inh 50µM
Cc1cccc(Nc2nc(N)nc(CCl)n2)c1	G9a block inconclusive
COc1ccc(OC)c(Nc2nc(NCCO)c3ccccc3n2)c1	JMJD2A Tudor inh 44.7µM, BAZ2B inh 50.1µM (no result: G9a block)
CC1(C)CC(=O)C(C(c2cccc([N+](=O)[O-])c2)C2C(=O)CC(C)(C)CC2=O)C(=O)C1	none
Cc1nc2scc(-c3ccccc3)c2c(=O)n1N=C1C=CC(=O)C=C1	JMJD2A Tudor inh 3.2µM, HP1b chromo inh 8.9µM
COc1ccc(C(=O)Nc2ccccc2C(=O)NC(Cc2ccc(O)cc2)C(=O)NNC(=O)c2ccncc2)cc1 (centres undefined)	G9a block 1.41µM, BAZ2B inh inconclusive
O=c1[nH]c2cc3c(cc2cc1C(c1nnnn1Cc1ccccc1)N1CCCc2ccccc21)OCO3 (centres undefined)	none
O=C(CNc1cccc2ccccc12)N/N=C/C=C/c1ccco1	G9a block 20µM
CC(C)CC(=O)Nc1nnc(CCc2ccccc2)s1	none
c1cc(C2CCN(Cc3nc(-c4ccc5c(c4)OCO5)no3)CC2)ccn1	JMJD2A Tudor inh 79µM, G9a block 3.5µM, BAZ2B inh 56µM
COc1ccc(NC(=O)c2ccc3c(c2)n(C)c(=O)n3C)cc1	BAZ2B inh inconclusive
CC1(C(=O)OCC(=O)Nc2ccc(C(N)=O)cc2)CC1(Cl)Cl (centres undefined)	none
CCOc1ccc(CNC(=O)c2nnc(CS(=O)(=O)c3ccccc3)o2)cc1OC	none
Cn1cnc2c1c(=O)n(Cc1cccc(Br)c1)c(=O)n2C	Sfp PPTase inh inconclusive
COc1ccc(/C=N/NC(=O)c2ccc3c(c2)OCO3)cc1	G9a block 79.4µM, BAZ2B inh inconclusive
CCc1ccc(N2CC(C(=O)Nc3ccc(S(=O)(=O)N4CCOCC4)cc3)CC2=O)cc1 (centres undefined)	G9a block 50µM (no result: Sfp PPTase inh)
COc1ccccc1/C=C1\SC(=S)N(CCC(=O)Nc2ccc(C(=O)O)c(O)c2)C1=O	JMJD2A Tudor inh inconclusive, G9a block 50µM, HP1b chromo inh inconclusive, BAZ2B inh 50µM
Cc1c(Cl)ccc2c1NC(=O)C21NC(CCC(N)=O)[C@H]2C(=O)N(c3ccc(Cl)cc3)C(=O)[C@H]21 (some centres undefined)	G9a block 39.8µM
Nc1nc(-c2ccc(Cl)cc2)c(N=Nc2ccc(S(=O)(=O)N3CCOCC3)cc2)s1	JMJD2A Tudor inh inconclusive, G9a block inconclusive, HP1b chromo inh inconclusive, BAZ2B inh 7.1µM
CCSc1nc2sc3c(c2c2[n+]1CC(CBr)O2)CCCC3 (centres undefined)	JMJD2A Tudor inh 56.2µM, G9a block 25.1µM, BAZ2B inh 56.2µM, Sfp PPTase inh 50.1µM
Cc1nn(-c2ccccc2)c(N2CCCC2)c1/C=N/Nc1ccc(S(=O)(=O)Nc2ccccc2)cc1[N+](=O)[O-]	JMJD2A Tudor inh 5µM, G9a block inconclusive, HP1b chromo inh inconclusive, BAZ2B inh inconclusive
COC(=O)c1ccc(CSc2nc3ccccc3c(=O)n2Cc2ccco2)o1	G9a block 40µM
Cc1ccccc1N(C(=O)c1snc(C(N)=O)c1N)C(C)C(=O)NC1CCCCC1 (centres undefined)	none
Cc1cccc(NC(=O)CN(CC2CCCO2)C(=O)c2oc3ccccc3c2C)c1C (centres undefined)	G9a block inconclusive (no result: Sfp PPTase inh)
